Results filed as inconclusive are left out. Active and inactive are the calls of the source. Unless noted, calls follow the shape of the dose curve; as a rule, active = well fitted curve in either direction with a large enough effect (not every such curve was filed as active); inconclusive = small, poorly fitted or top-dose-only effect, or another doubt; inactive = flat fitted curve, though single readings scatter.
Assays:
[1] = AP1 Signaling Pathway (AID 357); settings: ME-180 AP-1-bla reporter, EGF-induced, beta-lactamase ratio, 5 h; at 17.2 µM (top of the series) unless noted;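 also: ME-180 reporter cells stimulated with EGF at its EC50 level; % is scaled to controls: 0 for no effect and ±100 for the full control effect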
How it was run: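 A ratiometric CCF4 readout (405 nm excitation; 460 and 530 nm emission) quantified AP-1-driven beta-lactamase in ME-180 cells after 5 h with compound and EC50 EGF; AC50 values were derived for activators and inhibitors.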

[2] = NFAT Signaling Pathway (AID 444); settings: Jurkat NFAT-bla M1, carbachol, beta-lactamase ratio, 5 h; at 17.2 µM (top of the series) unless noted;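 also: carbachol stimulus at about its EC50 of 1 µM final; % is scaled to controls: 0 for no effect and ±100 for the full control effect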
How it was run: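 Read-out: CCF4 FRET ratio (460 nm/530 nm) after 1 h RT dye loading, used for %activity and AC50 from titration series. Cells: Jurkat NFAT-β-lactamase/M1 line, treated with compound plus 1 uM carbachol for 5 h, 37 °C.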

[3] = Stat Signaling Pathway (AID 446);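 also: ME-180 cervical cancer cells given 40 pM IL-6 alongside compound; SIE-controlled beta-lactamase reporter measured as 460/530 nm FRET emission ratio; % is scaled to controls: 0 for no effect and ±100 for the full control effect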
How it was run: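 Reporter line: ME-180 cervical carcinoma, SIE-beta-lactamase. Treatment: compound with 40 pM IL-6, 5 hrs, 37 C, in low-serum OPTI-MEM with 10 mM HEPES pH 7.3. Detection: 460/530 nm fluorescence.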

[4] = molecular target: Glucocorticoid receptor (Homo sapiens) (UniProt P04150); assay: GR-GFP Redistribution (AID 450;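 active = compounds whose dose series gives a full or clear partial fitted curve of increased nuclear translocation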; also: potency is read from the fitted curve at half-maximal effect); settings: U2OS GR-GFP nuclear translocation, laser cytometry, 2 h
Glucocorticoid receptor (Homo sapiens), sequence (P04150 whole entry, looked up): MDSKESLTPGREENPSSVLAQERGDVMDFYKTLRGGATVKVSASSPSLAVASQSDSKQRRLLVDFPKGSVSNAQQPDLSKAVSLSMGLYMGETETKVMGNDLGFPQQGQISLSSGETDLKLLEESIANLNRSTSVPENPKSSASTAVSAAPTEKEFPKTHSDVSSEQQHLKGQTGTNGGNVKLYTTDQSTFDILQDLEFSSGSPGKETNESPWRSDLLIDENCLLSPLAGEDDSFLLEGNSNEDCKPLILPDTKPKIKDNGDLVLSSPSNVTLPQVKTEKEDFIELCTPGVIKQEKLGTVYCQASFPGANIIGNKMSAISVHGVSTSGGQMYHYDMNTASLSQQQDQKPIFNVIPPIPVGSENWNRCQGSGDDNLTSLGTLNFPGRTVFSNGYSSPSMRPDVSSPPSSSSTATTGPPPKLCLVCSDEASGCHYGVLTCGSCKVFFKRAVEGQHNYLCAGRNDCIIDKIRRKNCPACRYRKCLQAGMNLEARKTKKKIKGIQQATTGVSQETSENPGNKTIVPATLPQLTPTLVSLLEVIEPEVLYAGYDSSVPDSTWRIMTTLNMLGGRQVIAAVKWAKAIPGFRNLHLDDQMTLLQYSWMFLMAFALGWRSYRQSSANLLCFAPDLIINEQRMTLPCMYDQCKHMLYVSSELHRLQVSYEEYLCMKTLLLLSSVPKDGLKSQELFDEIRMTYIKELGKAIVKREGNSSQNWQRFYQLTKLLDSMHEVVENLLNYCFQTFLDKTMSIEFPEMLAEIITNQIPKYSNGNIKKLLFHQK

COc1ccc(C(=O)CC2C(=O)N(C)C(=O)N(C)C2=O)cc1
inactive: activity change, negative = inhibition [1] 8.4% | activity change, negative = inhibition [2] -29.5% | outcome [3] | Potency [4] > 20.6 µM

CC(=O)OC1(Cc2ccccc2)CN2CCC1c1ccccc12 (centres undefined)
inactive: activity change, negative = inhibition [1] -0.0283% | activity change, negative = inhibition [2] -23.5% | outcome [3] | Potency [4] > 46 µM

COc1ccc2c(c1)c(C(=O)O)c(C)n2CC(C)C
inactive: activity change, negative = inhibition [1] 12.3% | activity change, negative = inhibition [2] 1.61% | outcome [3] | Potency [4] > 20.6 µM

COc1ccc(C2SCC(=O)Nc3c2c(=O)[nH]n3C2CCCCCC2)cc1 (centres undefined)
inactive: activity change, negative = inhibition [1] -18.2% | activity change, negative = inhibition [2] 1.93% | outcome [3] | Potency [4] > 20.6 µM

COc1ccc(Cn2c(O)c(C=NCCCn3ccnc3)c(=O)[nH]c2=O)cc1
inactive: activity change, negative = inhibition [1] -15.8% | activity change, negative = inhibition [2] -15.1% | outcome [3] | Potency [4] > 20.6 µM

COc1ccc(C2SCC(=O)Nc3c2c(=O)[nH]n3C2CCCCC2)cc1 (centres undefined)
inactive: activity change, negative = inhibition [1] -14.7% | activity change, negative = inhibition [2] 0.11% | outcome [3] | Potency [4] > 20.6 µM

COC(=O)C(O)(c1c[nH]c2ccccc12)C(F)(F)F (centres undefined)
inactive: activity change, negative = inhibition [1] -14.1% | activity change, negative = inhibition [2] -8.45% | outcome [3] | Potency [4] > 20.6 µM

CC(=C1C(=O)c2ccccc2C1=O)N1CCN(CCN=Cc2c(O)n(C)c(=O)n(C)c2=O)CC1
inactive: activity change, negative = inhibition [1] -15.2% | activity change, negative = inhibition [2] -5.34% | outcome [3]

CC(=O)OC1(c2ccc(C)cc2)CN2CCC1c1ccccc12 (centres undefined)
inactive: activity change, negative = inhibition [1] 7.68% | activity change, negative = inhibition [2] -10.3% | outcome [3] | Potency [4] > 20.6 µM

CCOC(=O)C1=C(C)OC(N)=C(C(=O)OCC)[C@@]12C(=O)N(CC(N)=O)c1ccccc12
inactive: activity change, negative = inhibition [1] 1.68% | activity change, negative = inhibition [2] 2.5% | outcome [3] | Potency [4] > 20.6 µM

COc1cc2[nH]c(=O)n(-c3cccc(Cl)c3)c(=O)c2cc1OC
inactive: activity change, negative = inhibition [1] 9.62% | activity change, negative = inhibition [2] 13.7% | outcome [3] | Potency [4] > 20.6 µM

O=c1[nH]c(=O)n(Cc2ccco2)c(O)c1C=NCc1ccc2c(c1)OCO2
inactive: activity change, negative = inhibition [1] -17.4% | activity change, negative = inhibition [2] 2.74% | outcome [3] | Potency [4] > 20.6 µM

CN1CCc2c(c(N3CCCCC3)nc3n[nH]c(N)c23)C1
inactive: activity change, negative = inhibition [1] -3.37% | activity change, negative = inhibition [2] -4.59% | outcome [3] | Potency [4] > 20.6 µM

CCOc1ccc(Cc2c(O)[nH]c(=O)[nH]c2=O)cc1
inactive: activity change, negative = inhibition [1] -3.54% | activity change, negative = inhibition [2] 3.49% | outcome [3] | Potency [4] > 20.6 µM

O=c1[nH]c(=O)n(Cc2ccccc2)c(O)c1C=NCCN1CCOCC1
inactive: activity change, negative = inhibition [1] 1.24% | activity change, negative = inhibition [2] -7.84% | outcome [3] | Potency [4] > 20.6 µM
